Tests used:
Assay in all cases: PBM binding z-score (relative to random genomic background probes); higher = stronger binding; sequences stand for … in GC…GCGATTGACAGCGTAGAATGAAGG
[1] = test system: PPARg:RXRa DBDmut IVT, anti-RXR (DBD mutation: RXRa K156A/R161A, NR concentration 270 nM, RXRa partner concentration 90 nM)
Summary of the method: (§1)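 On custom Agilent 4×180K arrays, double-stranded probes with 34-nt variable regions carried direct-repeat seeds, single-nucleotide variants, half-site ablations or random human genomic background. Ligand-free nuclear receptor dimers were applied for 1 h, and binding was read with antibodies against each partner (one per run). Binding z-scores come from regression-normalized fluorescence, with the random background probes as reference.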

[2] = test system: PPARg:RXRa IVT, anti-PPARg (NR concentration 270 nM, RXRa partner concentration 90 nM)
Summary of the method: as §1

[3] = test system: PPARg DBDmut:RXRa IVT, anti-PPARg (DBD mutation: PPARg1 K132A/R137A, NR concentration 270 nM, RXRa partner concentration 90 nM)
Summary of the method: as §1

[4] = test system: PPARg DBDmut IVT, anti-PPARg (DBD mutation: PPARg1 K132A/R137A, NR concentration 270 nM)
Summary of the method: as §1

[5] = test system: PPARg homodimer (NR concentration 180 nM)
Summary of the method: as §1

[6] = test system: PXR:RXRa (NR concentration 270 nM, RXRa partner concentration 90 nM)
Summary of the method: as §1

[7] = test system: PXR homodimer (NR concentration 270 nM)
Summary of the method: as §1

[8] = test system: RARa:RXR (NR concentration 270 nM, RXRa partner concentration 90 nM)
Summary of the method: as §1

[9] = test system: RARa homodimer (NR concentration 270 nM)
Summary of the method: as §1

[10] = test system: RARb:RXRa (NR concentration 270 nM, RXRa partner concentration 90 nM)
Summary of the method: as §1

Row | Sequence | PBM binding z-score [1] | PBM binding z-score [2] | PBM binding z-score [3] | PBM binding z-score [4] | PBM binding z-score [5] | PBM binding z-score [6] | PBM binding z-score [7] | PBM binding z-score [8] | PBM binding z-score [9] | PBM binding z-score [10]
1 | CAAACTAGGTAAAGGTCAAAGTCGGTTTGTGCCA | 6.36 | 6.65 | 4.01 | 1.08 | 4.48 | 5.72 | 2.28 | 6.09 | 1.6 | 4.99
2 | ACTAGTTGGTCAGCTAAGGTCACACACAATTCGG | 1.38 | 2.77 | 0.873 | 0.678 | 3.37 | 5.12 | 1.46 | 4.92 | 2.09 | 4
3 | CCTTACGGGTTACGAGGTTATAGCACGACGAGCG | 1.39 | 2.73 | -0.246 | 1.02 | 1.32 | 1.95 | 0.0657 | 2.76 | 0.573 | 1.58
4 | GGAACGAGGGCATTCGAGTTGATACCATGGCGAT | 3.16 | 2.33 | 1.32 | -0.701 | 0.6 | 4.1 | 1.75 | 2.07 | -0.391 | 1.93
5 | CGAACTAGGTCATTGACAGGACAGTAAATAGTAA | 8.11 | 7.89 | 2.15 | 1.51 | 1.72 | 1.89 | 0.641 | 2.43 | -0.0635 | 3.81
6 | GGAACGATGGCAAGTTGATAGCAGAGTTTGATGG | 0.0538 | -0.751 | -1.07 | -0.527 | -1.16 | -0.323 | -0.221 | -0.504 | -0.494 | -0.496
7 | AGAATGAGGTTACCAAAGATCAAGGAAACGCTTG | 3.78 | 3.43 | 0.922 | 0.563 | 0.97 | 2.06 | -0.325 | 2.48 | -0.42 | 2.25
8 | TCTTGTAGATCAAGCAGGGTAAGAAAGCCTGAGT | 1.7 | 0.481 | -0.108 | -0.000734 | -0.854 | 0.136 | -0.0302 | 0.246 | -0.676 | -0.148
9 | TAGCCTAGGTCATGCGCGCCAGTATAGTGTCGGC | 2 | 3.17 | 0.974 | 0.266 | 2.85 | 1.55 | -0.618 | 2.62 | -0.473 | 3.74
10 | CCGACTGGGGCAGAAAGGTTACCCTACCATCCGG | 1.23 | 1.93 | -1.08 | -1.51 | 0.207 | 0.618 | -0.304 | 1.34 | -0.533 | 1.73
11 | ACTATTAGTTGACTTAGGGCAACCAATACGACGC | 0.203 | 0.66 | 0.926 | 0.817 | 0.6 | 0.385 | 0.557 | 0.714 | 0.139 | 0.985
12 | TCTTGTAGATCAAAGGTGAAGAAAGCCGAAGCCT | 2.96 | 3.53 | -0.0532 | 0.112 | 0.161 | 0.885 | -0.554 | 1.86 | -0.538 | 1.49
13 | AGAATGAGGTTAAGATCAGGGATACAGAATACAT | 3.07 | 2.89 | 0.847 | 0.843 | 0.828 | 1.23 | 0.547 | 2.08 | 0.49 | 1.92
14 | GGAACGAGGGCATTCGAGTCGATAGCATGGCGAT | 2.96 | 2.19 | -0.0559 | -0.671 | -0.141 | 1.5 | 0.546 | 0.428 | -0.54 | 1.48
15 | CCTACTGGGCCATAGGTCATTGATTCCAATGCTC | 3.69 | 5.78 | -0.202 | 0.625 | 2 | 2.1 | 0.286 | 2.7 | -0.287 | 2.34
16 | CAAACTAGGTCACCGGTAGGTCAAAGTCCGCATG | 8.32 | 9.19 | 3.98 | 4.14 | 4.51 | 4.51 | 0.526 | 5.43 | 1.6 | 4.95
17 | TCGAGTAGGTTACCAATGGGGCATTCATCTTTCT | 3.66 | 2.75 | -0.207 | -0.196 | 0.277 | 0.256 | -0.536 | 0.587 | -0.332 | 0.994
18 | AGAATAAGGTTACCAAAGATCAGGGAAACGCTTG | 2.55 | 2.26 | 1.2 | 1.13 | 0.8 | 1.03 | 0.338 | 1.61 | 0.942 | 2.57
19 | GCTCGCAGGCCATTTGGGTCACTCAATGACGGGC | 1.09 | 1.56 | -1.82 | -1.26 | 0.213 | 0.621 | 0.71 | 0.492 | -0.566 | 1.72
20 | TCTCGGAGGACTCGAAGGTCAGAGCTTTCCAGAG | 1.45 | 0.0197 | -0.446 | -1.86 | 0.353 | 1.04 | -0.316 | 1.48 | -1.07 | 2.17
21 | CAAACTAGGTCAAGATCAAAGTCGGTTTGTGCCA | 8.24 | 8.61 | 5.86 | 4.95 | 2.34 | 1.31 | -0.0944 | 2.05 | 0.622 | 4.02
22 | ACTAGTTGGTCAGCTGAGGTCACACATAATTCGG | 1.85 | 2.53 | 0.818 | 1.05 | 2.38 | 5.42 | 1.87 | 4.34 | 1.21 | 3.51
23 | CGAACTAGGTCAAGCACAGTGAATCTCCGCACGC | 8.33 | 8.4 | 5.79 | 3.74 | 2.82 | 1.18 | -0.61 | 2.31 | 0.512 | 3.98

From the supplement of paper PMC6555819
